Results on 41 molecules are retold here after PubChem BioAssay AID743449 (Broad Institute, 2014).

In all, about 9,900 compounds went through this assay and about 90 (0.9%) were called active. About 2% were inconclusive and are not listed. The sample holds actives, similar compounds and a random draw of the others, so the mix is not that of the screen. Unmarked numbers belong to inactive results.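 Rule for the calls: active = mean normalized replicate activity at least 50 and at least half of replicates each reaching 50; inconclusive = only one of the two criteria met; inactive = neither criterion met.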

The nature of this experiment: YAP1 pathway inhibitors via CTGF transcript, primary screen, DLD1 colon cancer cells, RT-qPCR, single point (AID 743449).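 Note: 0% = neutral control wells and 100% = dasatinib control wells; higher means stronger suppression of CTGF expression like dasatinib.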 To be noted: DLD1 CTGF mRNA qPCR, 24 h; at 12.5 µM; hits give high values. In general terms: Real-time PCR tracks product formation cycle by cycle.
Take `COc1ccc(NC(=O)N2CCCCN3[C@H](CO)[C@H](c4ccc(-c5ccccc5F)cc4)[C@H]3C2)cc1`: the inhibition – broadly, the relative decrease from the control value, in per cent – is -50.7%. With `O=C(Nc1ccc(C(F)(F)F)cc1)Nc1ccc2c(c1)[C@@H]1C[C@H](CC(=O)N3CCc4ccccc4C3)O[C@H](CO)[C@@H]1O2` the figure was -58%; with `C[C@@H]1CN([C@H](C)CO)C(=O)Cc2cc(NC(=O)C3CCCCC3)ccc2O[C@H]1CN(C)Cc1ccc(Cl)c(Cl)c1`, -7.16%; with `C/C=C/c1ccc([C@@H]2[C@H](CO)N(CC3CCCC3)C23CN(S(=O)(=O)CC)C3)cc1`, -25.3%.

As to `C/C=C/c1cccc(-c2nc(C(=O)N3CCCCC3)cc3c2[C@H](CCO)N(C(=O)NC(C)C)C3)c1`, the inhibition was 1.73%.

In the case of `Cc1ccc(S(=O)(=O)N2CC[C@H]3[C@H](CO)Nc4ccc(-c5cccc(C(=O)N(C)C)c5)cc4[C@H]32)cc1`, the inhibition was 56.9% (active). With `C[C@@H]1CN([C@@H](C)CO)C(=O)CCCn2nncc2CO[C@@H]1CN(C)C(=O)c1cc(-c2ccccc2)on1` the figure was 55.9% (active).

As for `N#Cc1cccc(-c2ccc3c(c2)[C@H]2[C@H](CCN2S(=O)(=O)c2ccc(F)cc2)[C@H](CO)N3)c1`, the inhibition is 20.1%. With `CC(C)[C@H]1C(=O)N[C@H](c2cccc(Cl)c2)CC=CC[C@H](C)Oc2ccccc2C(=O)N1C` (mixture of isomers) the figure was -2.2%. With `CC(=O)N1CCCCN2[C@@H](CO)[C@H](c3ccc(-c4ccccc4)cc3)[C@@H]2C1` the figure was 62% (active); with `COc1cccc(C#Cc2ccc3c(c2)O[C@@H](CN(C)C(=O)CN2CCOCC2)[C@@H](C)CN([C@H](C)CO)S3(=O)=O)c1`, 8.35%; with `CO[C@@H]1CN(C)C(=O)c2cc(NC(=O)Nc3ccccc3F)ccc2OC[C@H](C)N(CCC(F)(F)F)C[C@H]1C`, 21%. For `C[C@@H]1CN([C@@H](C)CO)C(=O)c2cccc(NC(=O)c3nc4ccccc4s3)c2O[C@@H]1CN(C)C(=O)Nc1ccc2c(c1)OCO2` the value was 13.9%; for `CCN1Cc2cc(C(=O)Nc3nccs3)nc(-c3cccc(C4=CCCC4)c3)c2[C@H]1CCO`, -15.8%. For `CCCNC(=O)N1C[C@@H]2[C@H](c3ccccc31)[C@@H](CO)N2Cc1cccc(OC)c1`, the inhibition is -37.6%. Consider `C[C@@H]1CC=CC[C@H](c2ccc(F)cc2)NC(=O)[C@@H](Cc2ccccc2)N(C)C(=O)c2ccccc2O1` (mixture of isomers), for which the inhibition is 60.2% (active).

Consider `O=C(c1ccccc1F)N1CC[C@H]2[C@H](CO)Nc3ccc(Br)cc3[C@H]21`, for which the inhibition was -3.54%. For `COc1ccc(CN(C)C[C@@H]2OCCCC[C@@H](C)Oc3ccc(NC(=O)C4CCCCC4)cc3C(=O)N([C@H](C)CO)C[C@@H]2C)cc1` the value was -11.6%; for `CC(C)(C)[S@](=O)N1Cc2cc(C(=O)NCCc3ccncc3)nc(-c3cccc(-c4cccc(C#N)c4)c3)c2[C@@H]1CCO`, 79.3% (active); for `C[C@H]1CN([C@@H](C)CO)C(=O)c2ccccc2-c2ccccc2CO[C@H]1CN(C)Cc1cccc2c1OCCCO2`, 24%. With `COc1ccc(C#Cc2ccc3c(c2)[C@H]2[C@H](CCN2S(=O)(=O)c2ccccc2C)[C@@H](CO)N3C)cc1` the figure was -15.4%; with `O=C(c1cccc(F)c1)N1CCCCN2[C@H](C1)[C@H](c1ccc(C#CC3(O)CCCC3)cc1)[C@@H]2CO`, 24%; with `C[C@H]1CN([C@@H](C)CO)C(=O)c2ccccc2-c2ccccc2CO[C@H]1CN(C)Cc1ccc2c(c1)OCCN2C`, -29.2%. For `C[C@@H]1CN([C@@H](C)CO)C(=O)c2cccc(NS(=O)(=O)c3ccc(F)cc3)c2O[C@@H]1CN(C)Cc1ccc(Cl)c(Cl)c1` the value was -11.4%; for `COc1ccc(NC(=O)N[C@H]2CC[C@H](CCNC(=O)CN3CCOCC3)O[C@H]2CO)cc1`, -23.1%; for `C/C=C/c1ccc([C@@H]2[C@@H](CO)N(CC3CCCC3)C23CN(S(=O)(=O)CC)C3)cc1`, -26.7%.

Take `COc1ccc([C@H]2C/C=C\C[C@H](c3ccc4c(c3)OCO4)NC(=O)[C@H](c3ccccc3)CC(=O)N2)c(OC)c1`: the inhibition was -62.1%.

As to `CS(=O)(=O)N1[C@H](CO)[C@@H](c2ccc(-c3ccccc3F)cc2)[C@@H]1C#N`, the inhibition was 16.4%. `CCNC(=O)c1cc2c(c(-c3cccc(-c4cncnc4)c3)n1)[C@H](CCO)N(C(C)=O)C2`: the inhibition was -8.43%.

On to `O=S(=O)(c1ccccc1)N1CCCCN2[C@H](C1)[C@@H](c1ccc(C#CC3CCCC3)cc1)[C@@H]2CO`, for which the inhibition was 50.5% (active). For `O=C(CC1CC1)N1CC(=O)N2[C@@H](CO)[C@H](c3ccc(C#Cc4cccc(F)c4)cc3)[C@@H]2C1` the value was 33%; for `O=C(CN1CCOCC1)N1CC(=O)N2[C@H](C1)[C@@H](c1ccc(-c3cccc(F)c3)cc1)[C@@H]2CO`, 10.6%; for `COc1cccc(C(=O)Nc2ccc3c(c2)C(=O)N(C)[C@@H]2CC[C@H](CC(=O)N[C@@H](C)c4ccccc4)O[C@@H]2CO3)c1`, -43.4%. For `C[C@H]1CN([C@@H](C)CO)C(=O)c2cccc(NC(=O)c3ccc(-c4nccs4)cc3)c2O[C@@H]1CN(C)C(=O)Nc1ccc(C(F)(F)F)cc1` the value was 72.5% (active); for `CO[C@H]1CN(C)C(=O)c2cc(NC(=O)Nc3ccccc3F)ccc2OC[C@@H](C)N(CCC(F)(F)F)C[C@@H]1C`, 8.27%.

In the case of `C[C@@H]1CN([C@@H](C)CO)S(=O)(=O)c2ccc(C#Cc3cccc(F)c3)cc2O[C@H]1CN(C)S(=O)(=O)c1cn(C)cn1`, the inhibition was 8.89%.

On to `COc1ccc(NC(=O)N(C)C[C@H]2Oc3c(NC(=O)CCCCCC(=O)Nc4ccccc4N)cccc3C(=O)N([C@@H](C)CO)C[C@@H]2C)cc1`, for which the inhibition is 30.8%.

For `C[C@H](CO)N1C[C@H](C)[C@H](CN(C)Cc2ccc(Oc3ccccc3)cc2)OCc2ccccc2-c2ccccc2C1=O`, the inhibition is 59% (active). For `CCCC(=O)N1CCC2(CC1)CN[C@@H](CO)c1[nH]c3cc(OC)ccc3c12` the value was -5.58%. In the case of `CO[C@H](CN(C)Cc1ccc2c(c1)OCO2)[C@@H](C)CN(C(=O)Nc1ccc(F)cc1)[C@H](C)CO`, the inhibition is -17.7%. Take `CO[C@@H]1CC[C@@H]2CCOc3ccc(C#N)cc3C(=O)N(C)[C@H](C)C(=O)N(C)C[C@H]1O2`: the inhibition is -48.9%.
